Source: PubChem (National Center for Advancing Translational Sciences (NCATS))
KB-3-1 cytotox – KB-3-1 parental cell cytotoxicity; Potency, µM (titrated, usually from 46.1 µM), usual class: cytotoxic; actives 1.4% (n = 400,000); KB-3-1 viability, CellTiter-Glo ATP luminescence, 72 h; also: nearly all actives have a fitted effect of over 60% in size
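Cells are dispensed, compounds pinned in, plates held at 37 °C for 72 h, then CellTiter-Glo is added and luminescence read after 10 minutes. Cell line: parental KB-3-1 in phenol-red-free DMEM, 10% FBS.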
KB-V1 MDR tox – kills drug-selected multidrug resistant KB-V1 cells | Potency, µM (doses to about 46.1 µM), most hits filed as cytotoxic | actives 3.4% (n = 400,000) | KB-V1 MDR cells viability, CellTiter-Glo, 72 h | AID 1347076; also: nearly all actives have a fitted effect of over 60% in size
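Cells of the MDR subline KB-V1 are plated, dosed with compound at multiple concentrations, and incubated 72 h at 37 degrees C; CellTiter-Glo is then added and luminescence read after 10 min.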
HT1080 IDH1KD tx – toxicity to HT-1080 IDH1 knockdown cells (counter line). HT-1080 IDH1 knockdown viability, ATP luminescence, 48 h. Potency, µM (series often up to 46.1 µM), most hits filed as cytotoxic. actives 2% (n = 360,000). AID 686971
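IDH1KD HT-1080 cells, 750/well, RPMI + 5% FBS; compound pinned after 2 h settling; 48 h, 37 °C; CellTiter-Glo luminescence; % activity normalised to DMSO and no-cell wells; curves fitted, classed by r2 and efficacy.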
MCF10A rereplic – DNA re-replication induction in MCF 10a cells; MCF 10A DNA re-replication, Hoechst nuclear intensity, 48 h; Potency, µM (titrated, usually from 46.1 µM), usual class: activators; actives 2.9% (n = 350,000); AID 624296; also: nearly all actives have a fitted effect of over 50% in size
SW480 rerep – DNA re-replication induction in SW480 cells; SW480 DNA re-replication, Hoechst DNA content imaging, 48 h; Potency, µM (highest dose often 46.1 µM), usual class: activators; actives 1.8% (n = 340,000); also: nearly all actives have a fitted effect of over 55% in size
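Image-based read-out: total Hoechst fluorescence of nuclei (405 nm excitation, 500-530 nm emission), with hits raising the fraction of high-intensity nuclei. SW480 colon cells incubated 48 hr with compounds at 37 C.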
HT1080-NT tox – kills 2HG-producing HT-1080-NT fibrosarcoma cells; HT-1080-NT fibrosarcoma viability, CellTiter-Glo ATP luminescence, 48 h; Potency, µM (doses to about 46.1 µM), hits mostly cytotoxic; actives 1.6% (n = 360,000); AID 686970;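 also: NT is the 2HG producing partner of a matched IDH1 knockdown line; nearly all actives have a fitted effect of over 55% in size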
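Read-out is CellTiter-Glo luminescence after 10 minutes at room temperature, following 48 hours' compound treatment of HT-1080-NT cells (750 cells/well, RPMI, 5% FBS, 37 degrees C).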
Hits are given with their value; 0 = inactive; ? = inconclusive; - = no result shown; [ ] = remark or other dose. An excerpt weighted towards active compounds, which were near 8% of everything screened. Calls follow the shape of the dose curve; as a rule, active = well fitted curve in the direction sought with a large enough effect; inconclusive = small, poorly fitted or top-dose-only effect, or another doubt; inactive = no such curve, though single readings can be large; an effect the other way counts as inactive or inconclusive.

SMILES | KB-3-1 cytotox | KB-V1 MDR tox | HT1080 IDH1KD tx | MCF10A rereplic | SW480 rerep | HT1080-NT tox
O=C(Nc1ccccc1N1CCOCC1)c1cccnc1Cl | 0 | 0 | 0 | 0 | 0 | 0
Cc1ccc(CN2CCN(Cc3cccn3-c3ccc(Cl)cn3)CC2CCO)o1 (configuration not stated) | 0 | 0 | 0 | 0 | 0 | 0
CCCN(C(=O)COc1cc(=O)n(CC)c2ccccc12)c1ccc(C(C)C)cc1 | ? | 13µM | - | - | - | -
CCOc1ccc(N2CC(c3nc4ccccc4n3CCOc3ccccc3OC)CC2=O)cc1 (configuration not stated) | 0 | 0 | - | - | - | -
O=C(O)CN1CCN(CC(=O)O)CCN(CC(=O)O)CCN(CC(=O)O)CC1 | 0 | 0 | 0 | 0 | 0 | 0
CCCCCn1c(=O)c2ccccc2n2c(CCl)nnc12 | ? | ? | 23.1µM | ? | ? | 23.1µM
CCN(CC)S(=O)(=O)c1nnc(NC(=O)c2ccccc2Cl)s1 | 0 | 0 | - | - | - | -
O=C(/C(=C\c1ccccc1)c1nc2ccccc2[nH]1)c1ccc(Cl)cc1 | ? | ? | 3.3µM | 4.1µM | ? | 3.7µM
COc1cccc(C(=O)N2CCC(C(=O)Nc3cccc(Cl)c3)CC2)c1 | 0 | 0 | - | - | - | -
CCOC(=O)/C=C/C(=O)Nc1cccc([N+](=O)[O-])c1 | ? | 0 | 0 | 3.66µM | - | ?
Cc1cc(=O)oc2cc(O)cc(O)c12 | ? | 0 | 1.6µM | 0 | ? | 0
CCOCCCNC(=O)c1ccc2c(c1)OCO2 | 0 | 0 | 0 | 0 | 0 | 0
Brc1ccccc1-c1nnc(SCc2nc3ccccc3s2)o1 | 0 | 0 | 0 | 9.2µM | 0 | 0
COc1cccc(NC(=O)COC(=O)c2c3c(nc4ccccc24)CCC(C)C3)c1 (configuration not stated) | ? | 2.91µM | ? | 10.3µM | ? | 0[9.24 µM]
CCn1nc(C)c(Br)c1C(=O)Sc1ccccc1Cl | 0 | 0 | ? | 18µM | 0 | 16µM
Nc1ncnc2c1cnn2-c1ccccc1 | 0 | ? | 0 | 0 | 0 | 0
Cc1ccccc1NC(=S)c1nc2ccccc2[nH]1 | ? | ? | 0 | ? | 0 | 0
CN1/C(=C\C(=S)NC(=O)c2cccc(Br)c2)C(C)(C)c2ccccc21 | ? | 8.2µM | ? | ? | ? | 0
Cc1nonc1NC(=O)CSc1ccc(-c2ccccc2)nn1 | 0 | 0 | 0 | 0 | 0 | 0
CCOC(=O)N(NC(=O)C(O)(CC(C)C)CC(C)C)c1ccccc1 | 0 | ? | 0 | ? | 0 | 0
COc1cc(C(=O)Nc2nc(-c3ccc(F)cc3)cs2)ccc1OCC(=O)N1CCOCC1 | 0 | 0 | 0 | 23µM | 0 | 0
O=C(NCc1cccnc1)c1ccccc1-c1nc(-c2ccccc2)no1 | 0 | ? | 0 | 0 | 0 | 0
COc1ccccc1-c1cc(NC(C)=O)c2ncc(-c3ccccc3)n2c1 | 0 | ? | ? | - | - | 23µM
CCOC(=O)c1cc(-c2ccc(/C=C3/C(=O)NC(=O)C(C#N)=C3C)o2)ccc1Cl | 0 | 0 | 0 | ? | 0 | 0
Cc1sc2ncnc(SCC(=O)NC3CC3)c2c1C | 0 | 21µM | 0 | 0 | 0 | 0
CCOC(=O)C1=C(COC(=O)c2cc(S(=O)(=O)N(C)C)ccc2C)NC(=O)NC1C (configuration not stated) | 0 | 23µM | 0 | 0 | 0 | 0
COc1ccccc1NC(=O)NC1(C(=O)N2CCOCC2)CCCCC1 | 0 | 0 | 0 | 0 | 0 | 0
